Assay results reported in PubChem BioAssay.
Values without a mark were called inactive.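 How the source made its calls: active means inhibition above 50%, about 3 SD of the validation set; inactive means the rest.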

These molecules were tested against Integrin beta-1 (Homo sapiens) + Integrin alpha-4 (Homo sapiens) (UniProt P13612+P05556) (assay: inhibition of HUTS-21 binding to VLA-4, pilot screen, VLA-4 allosteric modulator project, U937 cells, HUTS-21 mAb, flow cytometry, validation set (AID 2674;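 further: antibody binding induced by the VLA-4 ligand LDV present at three times its Kd; 0% = LDV ligand with antibody and no compound and 100% = antibody without LDV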)). Conditions: HUTS-21 LIBS mAb binding, at 6.7 µM, stronger effect = higher value.
Chain of Integrin beta-1 (Homo sapiens) + Integrin alpha-4 (Homo sapiens) (P05556 whole entry, looked up): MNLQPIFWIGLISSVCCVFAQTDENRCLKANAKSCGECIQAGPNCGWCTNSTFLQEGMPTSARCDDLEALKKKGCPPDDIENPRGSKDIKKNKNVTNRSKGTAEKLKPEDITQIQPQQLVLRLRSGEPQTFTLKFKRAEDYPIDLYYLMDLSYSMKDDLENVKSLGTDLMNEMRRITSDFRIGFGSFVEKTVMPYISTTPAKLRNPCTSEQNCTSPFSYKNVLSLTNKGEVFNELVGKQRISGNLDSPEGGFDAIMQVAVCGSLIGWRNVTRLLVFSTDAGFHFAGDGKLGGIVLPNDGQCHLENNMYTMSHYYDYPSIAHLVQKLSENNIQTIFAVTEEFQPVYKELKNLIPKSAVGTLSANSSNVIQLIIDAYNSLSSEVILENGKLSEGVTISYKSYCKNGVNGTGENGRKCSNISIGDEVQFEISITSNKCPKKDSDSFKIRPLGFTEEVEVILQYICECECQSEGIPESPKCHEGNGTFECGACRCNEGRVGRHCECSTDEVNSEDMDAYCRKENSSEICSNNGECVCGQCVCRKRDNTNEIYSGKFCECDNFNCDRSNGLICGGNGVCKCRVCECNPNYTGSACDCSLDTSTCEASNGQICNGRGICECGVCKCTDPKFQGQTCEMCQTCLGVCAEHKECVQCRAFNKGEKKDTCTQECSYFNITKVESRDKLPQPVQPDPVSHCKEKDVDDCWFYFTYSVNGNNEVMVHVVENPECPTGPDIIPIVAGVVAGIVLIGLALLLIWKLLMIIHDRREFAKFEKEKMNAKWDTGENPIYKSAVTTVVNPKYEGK
Chain of Integrin beta-1 (Homo sapiens) + Integrin alpha-4 (Homo sapiens) (P13612 whole entry, looked up): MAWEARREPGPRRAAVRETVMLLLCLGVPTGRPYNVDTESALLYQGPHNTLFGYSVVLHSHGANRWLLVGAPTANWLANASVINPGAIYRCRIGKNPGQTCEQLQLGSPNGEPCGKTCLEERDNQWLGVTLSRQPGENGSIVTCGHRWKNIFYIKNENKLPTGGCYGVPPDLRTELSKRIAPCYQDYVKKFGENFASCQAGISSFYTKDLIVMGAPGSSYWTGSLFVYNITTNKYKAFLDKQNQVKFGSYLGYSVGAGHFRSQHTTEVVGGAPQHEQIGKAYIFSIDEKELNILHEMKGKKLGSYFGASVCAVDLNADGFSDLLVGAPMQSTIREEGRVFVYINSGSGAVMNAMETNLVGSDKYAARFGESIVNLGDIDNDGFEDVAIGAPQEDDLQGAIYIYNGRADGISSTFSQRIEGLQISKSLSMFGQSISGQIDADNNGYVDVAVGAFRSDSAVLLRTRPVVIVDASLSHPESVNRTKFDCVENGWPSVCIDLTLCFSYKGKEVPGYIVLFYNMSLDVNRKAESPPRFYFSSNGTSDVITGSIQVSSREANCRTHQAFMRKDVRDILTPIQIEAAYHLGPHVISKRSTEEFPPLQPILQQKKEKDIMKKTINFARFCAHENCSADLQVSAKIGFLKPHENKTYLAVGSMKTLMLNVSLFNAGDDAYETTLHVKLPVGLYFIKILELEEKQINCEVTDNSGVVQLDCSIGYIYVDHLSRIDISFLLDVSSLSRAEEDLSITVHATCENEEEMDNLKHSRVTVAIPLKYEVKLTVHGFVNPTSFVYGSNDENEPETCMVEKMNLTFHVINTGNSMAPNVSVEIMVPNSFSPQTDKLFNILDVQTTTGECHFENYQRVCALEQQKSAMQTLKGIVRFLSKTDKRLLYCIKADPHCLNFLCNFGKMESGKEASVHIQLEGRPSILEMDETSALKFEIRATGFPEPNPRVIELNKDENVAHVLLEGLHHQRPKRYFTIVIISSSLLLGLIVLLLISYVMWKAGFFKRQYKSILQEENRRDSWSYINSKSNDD
CC(CCc1ccccc1)NC(C)C(O)c1ccc(O)cc1 (stereo not drawn) gave an inhibition of -20.8%.
In the case of NCCc1ccc(O)cc1, the inhibition is reported as -2.82%.
CC/C(=C\C=C\[C@@H]1C=C[C@@H]2CCC[C@H]2[C@@H]1C(=O)c1ccc[nH]1)[C@@H]1O[C@@H]([C@@H](C)C(=O)O)CC[C@@H]1C was tested, and the inhibition was -7.08%.
CCC(COC(=O)c1cc(OC)c(OC)c(OC)c1)(c1ccccc1)N(C)C (stereo not drawn) was tested, and the inhibition was 1.44%.
For Clc1ccc(COC(Cn2ccnc2)c2ccc(Cl)cc2Cl)c(Cl)c1 (stereo not drawn), the inhibition was -1.12%.
Work on COc1cc(/C=C2\C(=O)NC(=O)N(c3ccccc3)C2=O)c([N+](=O)[O-])cc1OC yielded an inhibition of 13.7%.
Molecule Nc1ccc([As](=O)(O)O)cc1 has an inhibition of 7.22%.
With O=C1CSC2N1CCNC21CCCCC1 (stereo not drawn) the inhibition was -31.6%.
CC(=O)Nc1cc([As](=O)(O)O)ccc1O gave an inhibition of 0.59%.
Work on C[C@]12CCC(=O)C(O)=C1CC[C@@H]1[C@@H]2CC[C@]2(C)C(=O)CC[C@@H]12 yielded an inhibition of 10.3%.
C[C@]12CCC(=O)C=C1CC[C@@H]1[C@@H]2C(=O)C[C@]2(C)C(=O)CC[C@@H]12 gave an inhibition of 6.55%.
CN1[C@@H]2CC[C@H]1CC(OC(=O)C1C=Nc3ccccc31)C2 (stereo partly drawn) was tested, and the inhibition was 20.3%.
CCCC(=O)OCC[N+](C)(C)C showed an inhibition of 14.2%.
Work on CC12CCC3C(CC=C4CC5(CCC43C)OCCO5)C1CCC2=O (stereo not drawn) yielded an inhibition of -9.06%.
With Cc1nc2ccccc2c(=O)n1-c1ccc(C(=O)O)cc1 the inhibition was 2.93%.
c1ccc2c(c1)OCC(C1=NCCN1)O2 (stereo not drawn) gave an inhibition of 0.69%.
C[C@]12CC[C@@H]3c4ccc(O)c(O)c4CC[C@H]3[C@@H]1CC[C@@H]2O showed an inhibition of 27.7%.
Work on NCC(O)c1ccc(O)cc1 (stereo not drawn) yielded an inhibition of -2.27%.
COc1ccc2c3c([nH]c2c1)C(C)=NCC3 showed an inhibition of -16.1%.
CCCC(C)(COC(N)=O)COC(=O)NC(C)C (stereo not drawn) showed an inhibition of 23.6%.
For c1cnc2c(c1)ccc1ncccc12, the inhibition was 0.59%.
With CC12CN3CC(c4ccccc4)(CN(C1)C31CCCCC1)C2=O the inhibition was 9.13%.
C[C@H]1CCCC(=O)CCCCCc2cc(O)cc(O)c2C(=O)O1 showed an inhibition of 0.59%.
